Compound activity: PubChem, NMMLSC
QS inhibitor: inhibitors of bacterial quorum sensing in S. aureus; AID 527; S. aureus RN6390 RNAIII-GFP reporter, AIP-induced, flow cytometry 3 h; 24,000 compounds, 0.3% hits; inhibition, % at 2 µM;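 active = share of bacteria positive for the green fluorescent reporter and its mean brightness both inhibited by 50% or more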;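 also: 0% = AIP-stimulated control and 100% = unstimulated bacteria without AIP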
Prostate diff: promotes differentiation of LNCaP prostate cells; 24,000 compounds, 0.56% hits; flow cytometry side scatter, 4 d; side scatter shift, % at 10 µM;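 active = side scatter shift above 30%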;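 also: androgen-responsive LNCaP prostate cancer cells in charcoal-stripped serum medium; percent of cells past a gate set so DMSO wells show 10% shift; higher shift means more granular cells and more differentiation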
* hit, by the source's call. Shown are actives, neighbours in structure and some others; about 0.83% of the full set was active somewhere.

For CN(CC(O)COc1ccc(OCC(O)CN(C)C2CCCCC2)cc1)C1CCCCC1 (stereo not given) the results were QS inhibitor -4 and Prostate diff 37*.
`COc1cc(-c2nc3n(n2)C(c2cccc(OC)c2OC)C2=C(CCCC2=O)N3)cc(OC)c1OC` (stereo not given) gave QS inhibitor 2 and Prostate diff 24.
`CCOCC(=O)Nc1c(C(=O)Nc2ccc(OC)cc2OC)oc2ccccc12` gave QS inhibitor 2 and Prostate diff 14.
For Cc1cccn2c(=O)c3cc(C(=O)NC(C)c4ccccc4)c(=N)n(CCCn4ccnc4)c3nc12 (stereo not given) the results were QS inhibitor 2 and Prostate diff 37*.
Screening Cn1c(=O)n(CCc2ccccc2)c(=O)c2c1nc1n2CCN1Cc1ccco1 returned QS inhibitor 96* and Prostate diff 3.
Screening Cc1oc(-c2cccc(Cl)c2)nc1CN1CCC(C(=O)NCc2ccco2)CC1 returned QS inhibitor 0 and Prostate diff 8.
Screening CSc1ccc(C2C(C#N)=C(N)N(c3ccccc3)C3=C2C(=O)CCC3)cc1 (stereo not given) returned QS inhibitor 0 and Prostate diff 5.
Screening CCOC(=O)Cn1c(=O)oc2cc(S(=O)(=O)Nc3cc(OCC)ccc3OCC)ccc21 returned QS inhibitor 1 and Prostate diff 6.
For CC(C)C(=O)N1CCN(c2nc(-c3ccccc3)c3c(c2C#N)CCCC3)CC1 the results were QS inhibitor 57* and Prostate diff 11.
COc1ccc(-c2nc(CN3CCC(C(=O)NC4CCCc5ccccc54)CC3)c(C)o2)cc1OC (stereo not given) was read as QS inhibitor 1 and Prostate diff 39*.
Screening Cc1cc(NC(=O)C2CCCN(S(=O)(=O)c3cnc[nH]3)C2)ccc1Br (stereo not given) returned QS inhibitor 4 and Prostate diff 4.
Screening Cc1ccc(S(=O)(=O)NC(C)C(c2cccs2)N2CCN(C)CC2)cc1 (stereo not given) returned QS inhibitor -1 and Prostate diff 17.
Cc1ccc(C)c(Cn2c(=O)c3c(nc4n3CCN4Cc3ccco3)n(C)c2=O)c1 was read as QS inhibitor 9 and Prostate diff 7.
For CCN1CCN(CCNC(=O)C2CCN(Cc3nc(-c4ccc(Cl)cc4)oc3C)CC2)CC1 the results were QS inhibitor 1 and Prostate diff 44*.
COc1ccc(CCNC(=O)C2CCN(Cc3nc(-c4ccccc4F)oc3C)CC2)cc1OC was read as QS inhibitor -3 and Prostate diff 4.
Screening CCOc1ccc(NC(=O)C2CSC(c3ccncc3)=N2)cc1 (stereo not given) returned QS inhibitor -1 and Prostate diff 8.
`OC(COc1ccc(OCC(O)CN2CCCCCC2)cc1)CN1CCCCCC1` (stereo not given) gave QS inhibitor -4 and Prostate diff 2.
COc1ccc(CNC(=O)c2ccc3c(c2)N(C)C(=O)CS3=O)cc1 (stereo not given) was read as QS inhibitor -1 and Prostate diff 2.
Screening COc1cccc(C2N(c3cccc(Cl)c3)C(=O)C3CCCN32)c1 (stereo not given) returned QS inhibitor 13 and Prostate diff 19.
CCOC(=O)c1nnn(-c2nonc2N)c1CSc1ccccn1 was read as QS inhibitor -8 and Prostate diff 13.
`CC1CCCCC1n1c(=S)[nH]c2ccccc2c1=O` (stereo not given) gave QS inhibitor 25 and Prostate diff 10.
For CC(=O)c1ccc(OCC(O)CN2C(C)CCCC2C)cc1 (stereo not given) the results were QS inhibitor 0 and Prostate diff 6.
Cc1c(C(=O)NCc2ccc3c(c2)OCO3)oc2ccc(S(=O)(=O)N3CCC(C)CC3)cc12 was read as QS inhibitor 0 and Prostate diff 5.
`CC(=O)N(C)C1(c2nnnn2CCOC(=O)Nc2cccc3ccccc23)CCCC1` gave QS inhibitor 0 and Prostate diff 8.
For O=C(NCc1ccccc1)c1cnc2n(c1=O)CCS2 the results were QS inhibitor -3 and Prostate diff 10.
`N#Cc1c(-c2ccccc2)nc(N2CCCCCC2)[nH]c1=O` gave QS inhibitor -1 and Prostate diff 7.
Screening CC(CCc1ccco1)NC(=O)c1cc2c(-c3ccccc3F)nn(C)c2s1 (stereo not given) returned QS inhibitor 61* and Prostate diff 8.
`O=C(OCCCCN1C(=O)c2ccccc2C1=O)c1n[nH]c2ccccc12` gave QS inhibitor 2 and Prostate diff 3.
For COc1ccc2c3c(c(=O)oc2c1OCC(N)=O)CCCC3 the results were QS inhibitor 8 and Prostate diff 5.
Cc1noc(/C=C/N(C)C)c1S(=O)(=O)N1CCCC(C(=O)NC(C)c2ccccc2)C1 (stereo not given) was read as QS inhibitor 0 and Prostate diff 10.
For c1ccc(-c2nc(N3CCCCCC3)nc(-n3ccnc3)n2)cc1 the results were QS inhibitor 19 and Prostate diff 8.
Screening O=C(NCCCc1ccccc1)c1cnc2n(c1=O)CCS2 returned QS inhibitor 56* and Prostate diff 6.
`CCOC(=O)C1=C(C)NC(C)=C(C(=O)OC)C1c1cccc(Cl)c1Cl` (stereo not given) gave QS inhibitor 54* and Prostate diff 2.
For COC(=O)c1c(-c2cccs2)csc1NC(=O)CN1CCOCC1 the results were QS inhibitor -1 and Prostate diff 13.
`COc1ccc(NC(=O)c2nc[nH]c2C(=O)Nc2ccccc2C)cc1` gave QS inhibitor -3 and Prostate diff 8.
N#CCC(=O)Nc1ncn(Cc2ccccc2Cl)n1 was read as QS inhibitor -2 and Prostate diff 11.
CC(NS(=O)(=O)c1ccccc1)C(c1cccs1)N1CCN(C)CC1 (stereo not given) was read as QS inhibitor 1 and Prostate diff 8.
Screening CCOC(=O)C(NS(=O)(=O)c1ccc(Br)cc1)C(C)C (stereo not given) returned QS inhibitor 2 and Prostate diff 7.
For Cc1oc(-c2ccc(Cl)cc2)nc1CN1CCC(C(=O)NCCCN2CCCC2=O)CC1 the results were QS inhibitor -10 and Prostate diff 7.
Screening Cc1ccc(S(=O)(=O)c2c(C)nn(C(C)(C)C)c2OC(=O)C(C)(C)C)cc1 returned QS inhibitor -13 and Prostate diff 6.
`CCOC(=O)Cn1c(=O)oc2cc(S(=O)(=O)Nc3ccc(N(CC)CC)cc3C)ccc21` gave QS inhibitor 90* and Prostate diff 12.
CC(NC(=O)c1cccc(F)c1)C(c1cccs1)N1CCN(C)CC1 (stereo not given) was read as QS inhibitor -3 and Prostate diff 8.
For Cc1ccc2nc3c(cc(C(=O)NCc4ccccc4)c(=N)n3CCCn3ccnc3)c(=O)n2c1 the results were QS inhibitor -6 and Prostate diff 31*.
For N#Cc1nc(-c2ccccc2F)oc1NC1CCCCC1 the results were QS inhibitor 3 and Prostate diff 1.
`COCCCn1c(=N)c(C(N)=S)cc2c(=O)n3cccc(C)c3nc21` gave QS inhibitor 1 and Prostate diff 10.
Screening CCN1CCCC1CNC(=O)C1CCN(Cc2nc(-c3cccc(Br)c3)oc2C)CC1 (stereo not given) returned QS inhibitor -3 and Prostate diff 63*.
For Cc1oc(-c2cccc(Cl)c2)nc1CN1CCC(C(=O)N2CCN(c3ccccc3F)CC2)CC1 the results were QS inhibitor 11 and Prostate diff 34*.
For COc1ccc(-c2noc(CCC(=O)NCCCN3CCC(Cc4ccccc4)CC3)n2)cc1 the results were QS inhibitor -1 and Prostate diff 32*.
